# TEAD-YAP block – TEAD-YAP interaction inhibition. inhibition, % at 9.12 µM. AID 1259422. 640,000 compounds, 1.4% hits. HEK-TIYL cells, TEAD-Gal4/YAP UAS-luciferase luminescence; in the data active = inhibition above about 32%;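 note: 0% = median of test compound wells and 100% = reference inhibitor wells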
# FBW7 activator – human FBW7 E3 ligase activation, primary screen. Q969H0. AlphaScreen FBW7–phospho-cyclin E peptide binding, activator screen. normalized activity (activation), % at 26.1 µM. 650,000 compounds, 0.13% hits; in the data active = normalized activity above about 1.9%;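 note: purified mutant Fbw7 with reduced substrate affinity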
# Target sequence (Q969H0 whole entry, looked up): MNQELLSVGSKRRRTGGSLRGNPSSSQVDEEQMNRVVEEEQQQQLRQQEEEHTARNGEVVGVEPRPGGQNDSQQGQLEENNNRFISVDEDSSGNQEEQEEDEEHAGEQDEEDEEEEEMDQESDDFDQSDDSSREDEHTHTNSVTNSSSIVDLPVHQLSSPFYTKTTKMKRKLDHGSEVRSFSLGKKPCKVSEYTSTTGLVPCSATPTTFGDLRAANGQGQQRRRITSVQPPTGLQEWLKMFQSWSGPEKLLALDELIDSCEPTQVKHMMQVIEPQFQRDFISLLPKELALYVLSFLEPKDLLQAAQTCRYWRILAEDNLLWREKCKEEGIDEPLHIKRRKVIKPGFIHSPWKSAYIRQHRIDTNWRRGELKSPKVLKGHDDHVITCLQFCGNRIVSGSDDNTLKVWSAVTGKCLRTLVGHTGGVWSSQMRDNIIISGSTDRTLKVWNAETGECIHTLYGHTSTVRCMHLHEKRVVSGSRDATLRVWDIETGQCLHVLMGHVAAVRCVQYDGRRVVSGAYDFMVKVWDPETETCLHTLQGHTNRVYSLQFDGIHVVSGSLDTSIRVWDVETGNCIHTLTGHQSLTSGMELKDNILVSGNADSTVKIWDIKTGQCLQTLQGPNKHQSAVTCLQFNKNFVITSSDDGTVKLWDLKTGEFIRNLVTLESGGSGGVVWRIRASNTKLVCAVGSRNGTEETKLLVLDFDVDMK
# MITF inh – blocks human microphthalmia-associated transcription factor | AlphaScreen MITF homodimerization, bead proximity signal | 650,000 compounds, 0.91% hits | inhibition, % at 2.6 µM | AID 1259374 | O75030; in the data active = inhibition above about 50%;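 note: 0% = vehicle wells with protein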
# GPR151 ag – human GPR151 activation; PathHunter beta-arrestin GPR151 cells, luminescence; activation, % at 11.2 µM; 650,000 compounds, 1% hits; AID 1508602; in the data active = activation above about 4.9%;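 note: 0% = median of compound wells and 100% = cells with positive control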
# MITF inh conf – human MITF inhibition, confirmation; shares compounds with MITF inh; 4,700 compounds, 16% hits; inhibition, % at 2.6 µM; AlphaScreen MITF homodimerization, biotin/His-MITF beads;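 active = inhibition above a cutoff derived from the DMSO control wells, cut at about 28% in these data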;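 note: 0% = MITF dimer wells with DMSO only; inhibitors lower the bead chemiluminescence by keeping MITF from dimerizing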
# AlphaScreen DR – optically interferes with AlphaScreen signal in dose response. shares compounds with MITF inh. AlphaScreen optical interference counterscreen, cell-free. IC50, µM. 480 compounds, 6% hits. AID 1259373; call rule not given here
# AlphaScreen intf2 – counter-screen: compounds optically interfering with AlphaScreen | shares compounds with MITF inh | LysRS AlphaScreen counterscreen, signal interference, triplicate | inhibition, % at 2.6 µM | 4,700 compounds, 7.6% hits | AID 1259376;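 active = inhibition above a cutoff derived from the DMSO control wells, cut at about 30% in these data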
# * = called active by the depositor; i = inactive; / = no result shown; ! = not confirmed by another sample. Compounds with a hit are over-represented: about 3.4% of the library has one in this group of screens.
SMILES,TEAD-YAP block,FBW7 activator,MITF inh,GPR151 ag,MITF inh conf,AlphaScreen intf2,others
Cc1ccc2[nH]c3c(c2c1)CCNC31CCN(C(=O)N[C@@H](C)c2ccccc2)CC1,-15.8,0.2,15.9,0.6,/,/,
Clc1ccc(-c2csc3ncnc(NCCCN4CCOCC4)c23)cc1,-2.3,0.1,96.4*,1.1,-13.5,-4.8,
CC1CCN(CC(=O)N(C)C2(c3ccccc3Cl)CCCCC2=O)CC1 (stereo not given),-9.5,-0.5,90.0*,1.6,-17.8,6.4,
CC(C)(C)NS(=O)(=O)c1ccc(NC(=O)COc2ccc([N+](=O)[O-])cc2)cc1,-1.2,-0.1,-5.7,0.8,/,/,
COc1cccc(CN2CCN(C(=O)c3ccco3)CC2)c1OC,-4.6,0.3,57.2*,-0.1,7.9,17.7,
CCCN1CC=C2C(C#N)=C(N)C(C#N)(C#N)C(c3c(Cl)cccc3Cl)C2C1 (stereo not given),-5.2,-0.2,-10.2,-1.7,/,/,
Fc1ccc(-c2nc(-c3ccccc3)no2)cc1,-34.2,0.8,17.2,-0.4,/,/,
O=Cc1cn(CC(=O)NCc2ccccc2)c2ccccc12,11.5,-0.2,-5.2,1.6,/,/,
N#C/C(=C\c1ccc(OC(=O)c2ccccn2)cc1)C(N)=O,10.3,0.0,53.0*,-1.0,30.9*,55.7*,
CC(=O)Nc1ccc(Nc2nc(-c3ccccc3)nc3c2ncn3-c2ccccc2)cc1,7.8,0.1,-8.4,0.3,/,/,
CCCCOc1ccccc1/C=C1\SC(N)=NC1=O,6.3,0.0,7.0,-0.2,/,/,
COc1ccc(CN2CCN(C(=O)CC(C)C)CC2)cc1Br,-3.6,0.3,54.3*,-2.3,4.1,15.0,
O=C(c1ccncc1)N1CCN(Cc2cccc(Br)c2)CC1,13.5,-0.3,65.4*,0.7,-3.5,-3.3,
Cc1cc(C)cc(-n2nnc3c(=O)n(Cc4ccc(Cl)c(Cl)c4)cnc32)c1,4.3,0.2,14.8,-1.0,/,/,
O=C(c1ccc(-c2ccccc2)cc1)N1CCN(Cc2cccc(F)c2)CC1,-9.4,0.1,64.3*,-0.9,-3.6,2.6,
O=C(CN1CCN(c2ccccc2F)CC1)NCCC1=CCCCC1,-5.6,0.1,67.6*,-0.1,12.1,11.2,
Clc1ccccc1Nc1ncnc2ccc(Br)cc12,-5.3,-0.1,6.8,-0.4,/,/,
Cc1nnsc1C(=O)N1CCC(c2ccccc2)C1 (stereo not given),-3.6,-0.1,12.9,-0.6,/,/,
CCN(CC(N)=O)S(=O)(=O)c1ccccc1,-3.1,0.1,12.2,0.0,/,/,
O=c1c2ccccc2nc(SCc2ccc(OC(F)(F)F)cc2)n1CCC1=CCCCC1,-11.8,-0.2,-8.9,0.5,/,/,
O=C(CNCCc1ccc(Cl)cc1)Nc1ccccc1N1CCOCC1,-12.7,-0.1,64.8*,-0.4,-0.9,18.2,
COc1ccc(CN(C)CCc2ccccn2)cc1OC,-2.4,-0.1,77.3*,-1.8,-0.2,1.9,
CCOC(=O)c1ccc(NC(=O)CCOc2ccccc2)cc1,1.5,0.0,74.6*,0.7,6.7,8.5,
OCCN1CCN(Cc2cc(Br)cs2)CC1,-5.3,-0.1,73.4*,0.2,-1.2,-1.0,
C[C@H]1NC(=O)[C@H]2CN(C(=O)NCc3ccccc3)CCN2C1=O,15.5,0.6,80.7*,4.8,64.7*,-4.8,AlphaScreen DR=>6.48
SMILES,TEAD-YAP block,FBW7 activator,MITF inh,GPR151 ag,MITF inh conf,AlphaScreen intf2,others
Cc1ccnc(Nc2ccc(NCCNC(=O)c3ccc(F)cc3Cl)nn2)c1,3.5,-1.2,80.5*,-0.4,43.2*,82.7*,
COc1cc(Cl)c(C)cc1N1C(=O)CC(Nc2ccc(C(=O)O)cc2)C1=O (stereo not given),0.5,-0.1,-4.5,0.1,/,/,
Cc1ccc(OCCCN2CCNCC2)c([N+](=O)[O-])c1,4.5,-0.1,37.4,0.4,/,/,
C=CCC1(NCc2ccco2)CCN(C)CC1,-3.8,-0.1,63.1*,0.3,-0.4,-3.5,
CC(C)n1cnc2c(NC3CC3)nc(Nc3ccccn3)nc21,24.7,-0.1,2.8,0.4,/,/,
CC(C)NC(=O)CCCc1nc(-c2ccccc2Cl)no1,4.7,0.0,67.8*,-0.6,10.0,13.8,
O=c1c2c(-c3ccccc3)csc2ncn1Cc1ccccc1,10.3,0.0,1.4,-0.6,/,/,
O=C(CCCCC1SCC2NC(=O)NC21)NC1(c2ccc3c(c2)OCO3)CCCC1 (stereo not given),-7.2,-1.5,113.1*,1.1,101.7*,18.1,AlphaScreen DR=i

# Assay outcomes deposited in PubChem by The Scripps Research Institute Molecular Screening Center.
